Records with an inconclusive call do not appear. Activity calls are given as the source filed them. The call rests on the fitted dose curve; in most records, active means well fitted curve in the direction sought with a large enough effect; inconclusive means small, poorly fitted or top-dose-only effect, or another doubt; inactive means no such curve, though single readings can be large; an effect the other way counts as inactive or inconclusive.
Legend:
[1] = Quantitative High-Throughput drug screen in 47 multiple myeloma cell lines against the NCATS MIPE library collection: MOLP8_DSMZ cell viability assay (AID 1918977); further: nearly all actives have a fitted effect of over 45% in size; further: potency means the concentration at half of the fitted maximal effect
Method in brief: (§1)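 ATP-based luminescence (CellTiter-Glo, 5 min RT incubation) quantified surviving cells following two days' treatment with MIPE 4.0 agents at 37 °C, 5% CO2.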

[2] = Quantitative High-Throughput drug screen in 47 multiple myeloma cell lines against the NCATS MIPE library collection: MM1S_ATCC cell viability assay (AID 1918980); further: nearly all actives have a fitted effect of over 45% in size; further: potency means the concentration at half of the fitted maximal effect
Method in brief: as §1

[3] = Quantitative High-Throughput drug screen in 47 multiple myeloma cell lines against the NCATS MIPE library collection: KMS28PE_JCRB cell viability assay (AID 1918983); further: nearly all actives have a fitted effect of over 35% in size; further: potency means the concentration at half of the fitted maximal effect
Method in brief: as §1

[4] = Quantitative High-Throughput drug screen in 47 multiple myeloma cell lines against the NCATS MIPE library collection: OCIMY7_PLB cell viability assay (AID 1918987); further: nearly all actives have a fitted effect of over 65% in size; further: potency means the concentration at half of the fitted maximal effect
Method in brief: as §1

[5] = Quantitative High-Throughput drug screen in 47 multiple myeloma cell lines against the NCATS MIPE library collection: OCIMY5_PLB cell viability assay (AID 1918988); further: nearly all actives have a fitted effect of over 65% in size; further: potency means the concentration at half of the fitted maximal effect
Method in brief: as §1

[6] = Quantitative High-Throughput drug screen in 47 multiple myeloma cell lines against the NCATS MIPE library collection: SKMM1_PLB cell viability assay (AID 1919863); settings: SKMM1 myeloma viability, CellTiter-Glo ATP, 48 h; viability: stronger effect = lower value; further: nearly all actives have a fitted effect of over 35% in size; further: potency means the concentration at half of the fitted maximal effect; on viability: series mostly up to about 46 µM
Method in brief: as §1

[7] = Quantitative High-Throughput drug screen in 47 multiple myeloma cell lines against the NCATS MIPE library collection: U266_ATCC cell viability assay (AID 1919864); further: nearly all actives have a fitted effect of over 35% in size; further: potency means the concentration at half of the fitted maximal effect;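 on viability (% of DMSO control): 0% = media-only wells without cells and 100% = DMSO-only wells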
Method in brief: as §1

[8] = Quantitative High-Throughput drug screen in 47 multiple myeloma cell lines against the NCATS MIPE library collection: UTMC2_PLB cell viability assay (AID 1919868); settings: CellTiter-Glo ATP luminescence, 48 h; viability (% of DMSO control): at 45.8 µM; further: potency means the concentration at half of the fitted maximal effect; nearly all actives have a fitted effect of over 55% in size
Method in brief: as §1

[9] = Quantitative High-Throughput drug screen in 47 multiple myeloma cell lines against the NCATS MIPE library collection: PE2_PLB cell viability assay (AID 1919869); further: nearly all actives have a fitted effect of over 35% in size; further: potency means the concentration at half of the fitted maximal effect
Method in brief: as §1

[10] = Quantitative High-Throughput drug screen in 47 multiple myeloma cell lines against the NCATS MIPE library collection: OCIMY1_PLB cell viability assay (AID 1918979)
Method in brief: as §1

[11] = Quantitative High-Throughput drug screen in 47 multiple myeloma cell lines against the NCATS MIPE library collection: MM1R_ATCC cell viability assay (AID 1918981); further: nearly all actives have a fitted effect of over 35% in size; further: potency means the concentration at half of the fitted maximal effect
Method in brief: as §1

[12] = Quantitative High-Throughput drug screen in 47 multiple myeloma cell lines against the NCATS MIPE library collection: LP1_DSMZ cell viability assay (AID 1918982); further: nearly all actives have a fitted effect of over 35% in size; further: potency means the concentration at half of the fitted maximal effect
Method in brief: as §1

[13] = Quantitative High-Throughput drug screen in 47 multiple myeloma cell lines against the NCATS MIPE library collection: XG6_PLB cell viability assay (AID 1919865); further: nearly all actives have a fitted effect of over 40% in size; further: potency means the concentration at half of the fitted maximal effect
Method in brief: as §1

[14] = Quantitative High-Throughput drug screen in 47 multiple myeloma cell lines against the NCATS MIPE library collection: VP6_DJ cell viability assay (AID 1919867); further: potency means the concentration at half of the fitted maximal effect; nearly all actives have a fitted effect of over 40% in size
Method in brief: as §1

[15] = Quantitative High-Throughput drug screen in 47 multiple myeloma cell lines against the NCATS MIPE library collection: NCIH929_DSMZ cell viability assay (AID 1918978); further: nearly all actives have a fitted effect of over 35% in size; further: potency means the concentration at half of the fitted maximal effect
Method in brief: as §1

[16] = Quantitative High-Throughput drug screen in 47 multiple myeloma cell lines against the NCATS MIPE library collection: OPM1_PLB cell viability assay (AID 1918989); further: nearly all actives have a fitted effect of over 40% in size; further: potency means the concentration at half of the fitted maximal effect
Method in brief: as §1

[17] = Quantitative High-Throughput drug screen in 47 multiple myeloma cell lines against the NCATS MIPE library collection: XG1_PLB cell viability assay (AID 1919866); further: nearly all actives have a fitted effect of over 35% in size; further: potency means the concentration at half of the fitted maximal effect
Method in brief: as §1

[18] = Quantitative High-Throughput drug screen in 47 multiple myeloma cell lines against the NCATS MIPE library collection: PCM6_Riken cell viability assay (AID 1919870); further: nearly all actives have a fitted effect of over 30% in size; further: potency means the concentration at half of the fitted maximal effect
Method in brief: as §1

[19] = Quantitative High-Throughput drug screen in 47 multiple myeloma cell lines against the NCATS MIPE library collection: KMS34_JCRB cell viability assay (AID 1918985);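 further: 100% = DMSO-only wells and 0% = media-only wells; nearly all actives have a fitted effect of over 40% in size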
Method in brief: as §1

Cc1c(C(=O)Nc2cccc(C(F)(F)F)c2)cc(-c2ccccc2)n1CCCN1CCOCC1
active: Potency [1] 20.9 µM | Potency [2] 20.9 µM | Potency [3] 16.6 µM | Potency [4] 0.372 µM | Potency [5] 16.6 µM | Potency [6] 26.4 µM | Potency [7] 16.6 µM | Potency [8] 5.9 µM | Potency [9] 14.8 µM

CC(=CCCC1=CCC(C2=CC(=O)OC2O)OC1O)CCC1=C(C)CCCC1(C)C (stereo unspecified)
active: Potency [2] 20.9 µM | Potency [7] 18.7 µM | Potency [13] 16.6 µM | Potency [14] 4.18 µM
inactive: Potency [1] | Potency [10] | Potency [11] | Potency [12] | viability [6] 104% | Potency [9]

CCCCCC[C@H]1C(=O)O[C@H](C)[C@H](NC(=O)c2cccc(NC=O)c2O)C(=O)O[C@@H](C)[C@@H]1OC(=O)CC(C)C
active: Potency [1] 0.235 µM | Potency [15] 0.332 µM | Potency [2] 4.69 µM | Potency [3] 0.372 µM | Potency [4] 0.187 µM | Potency [5] 0.0662 µM | Potency [16] 0.148 µM | Potency [6] 5.26 µM | Potency [7] 0.372 µM | Potency [13] 0.105 µM | Potency [17] 0.0235 µM | Potency [14] 0.0469 µM | Potency [8] 0.0526 µM | Potency [9] 0.209 µM | Potency [18] 0.0526 µM

O=C(Oc1ccc([N+](=O)[O-])cc1)N1CCN(Cc2cccc(Oc3ccccc3)c2)CC1
inactive: Potency [1] | Potency [11] | Potency [12] | Potency [3] | Potency [19] | Potency [5] | Potency [16] | viability [6] 117% | Potency [9]
active: Potency [2] 11.8 µM | Potency [7] 14.8 µM | Potency [13] 23.5 µM | Potency [17] 20.9 µM

CCc1c(C(=O)C(N)=O)c2c(OCC(=O)O)cccc2n1Cc1ccccc1
active: Potency [3] 7.43 µM
inactive: Potency [15] | Potency [10] | Potency [2] | Potency [11] | Potency [19] | Potency [4] | Potency [5] | Potency [16] | Potency [7] | Potency [13] | Potency [17] | Potency [9] | Potency [18]

O=S(=O)(CC1CS1)c1ccc(Oc2ccccc2)cc1 (stereo unspecified)
active: Potency [1] 16.6 µM | Potency [15] 16.6 µM | Potency [2] 14.8 µM | Potency [11] 16.6 µM | Potency [4] 5.26 µM | Potency [5] 20.9 µM | Potency [16] 18.7 µM | Potency [6] 20.9 µM | Potency [7] 14.8 µM | Potency [13] 13.2 µM | Potency [17] 14.8 µM | Potency [9] 16.6 µM | Potency [18] 23.5 µM

C=C[C@@H]1CN2CCC1C[C@H]2[C@H](O)c1ccnc2ccccc12 (stereo partly specified)
inactive: Potency [10]
active: Potency [15] 14.8 µM | Potency [2] 18.7 µM | Potency [11] 26.4 µM | Potency [12] 10.5 µM | Potency [3] 14.8 µM | Potency [16] 16.6 µM | Potency [6] 20.9 µM | Potency [7] 20.9 µM | Potency [17] 16.6 µM | Potency [9] 20.9 µM | Potency [18] 14.8 µM

— PubChem BioAssay (NCATS)
